Values joined by “and” are separate entries in the source; they are usually repeats but may differ in a detail not shown here. Equal values may be shown once. Screen size: about 290,000 compounds; about 27,000 (9.3%) were called active. Rule as the data show it: active = inhibition mostly above about 28% (no sharp cut-off); inactive = mostly below about 43%. Many of the other results were omitted from the sample, so actives are more common in it than they were.
Test: A qHTS for Small Molecule Inhibitors of Shiga Toxin; also: 0% is about no effect
Details: Vero cells, Shiga toxin protein synthesis inhibition reporter; at 38.7 µM, stronger effect = higher value
For `CCN(Cc1ccncc1)C(=O)CCc1ccccc1`, the inhibition was -7.55% (inactive).
In the case of `CC1=C(C(=O)NC2CC(C)(C)Cc3c2cnn3-c2ccc(C)cc2)OCCO1` (stereo not given), the inhibition is reported as -2.9% (inactive).
For `CCc1ccc(NC(=O)Cn2ncn3c(cc4ccccc43)c2=O)cc1`, the inhibition was 5.27% (inactive).
With `CC(C)[C@H](NC(=O)N1CCn2c1nc1ccccc12)C(=O)NCCc1ccccc1` the inhibition was 31.8% (inactive).
In the case of `O=C(CN1CCC(O)(c2cccc(C(F)(F)F)c2)CC1)NCCc1ccccc1`, the inhibition is reported as -6.9% (inactive).
For `Cc1cc(-c2nnc(SCC(=O)Nc3ccc(F)cc3)n2N)n[nH]1`, the inhibition was 12.4% (inactive).
In the case of `COc1ccc(/C(C)=N\NC(=O)c2ccc(-c3ccccc3)cc2)c(F)c1`, the inhibition is reported as 2.19% (inactive).
With `Cc1cc(N2C(=O)C(O)=C(C(=O)c3ccc(C)o3)C2c2ccc(OCc3ccccc3)cc2)no1` (stereo not given) the inhibition was -3.21% (inactive).
With `Cc1cc(Nc2ccccc2)n(CCC#N)n1` the inhibition was -1.92% (inactive).
In the case of `COc1ccc(N(CC(=O)NCCSCc2cccc(Cl)c2)S(C)(=O)=O)cc1`, the inhibition is reported as -2.69% (inactive).
For `CCC1Sc2ccc(S(=O)(=O)CCC(=O)NCc3cccs3)cc2NC1=O` (stereo not given), the inhibition was -5.71% (inactive).
For `CC(=O)c1c(Nc2ccccc2)sc(C(=O)c2ccccc2)c1C`, the inhibition was -8.12% (inactive).
With `Cc1ccc2[nH]c(=O)c(CC(=O)O)c(-c3ccccc3)c2c1` the inhibition was 1.65% (inactive).
In the case of `COc1cc(C(=O)NCc2cc3cc(Cl)ccc3n2C)cc(OC)c1OC`, the inhibition is reported as -6.37% (inactive).
For `CCCCCC(=O)Nc1ccc(-c2cn3cccnc3n2)cc1`, the inhibition was 64.5% (inactive).
For `COc1cc(C(=S)N2CCOCC2)ccc1O`, the inhibition was -13.2% (inactive).
With `OCCC(O)CO` (stereo not given) the inhibition was -8.78% (inactive) and 20.3% (inactive) and 19.5% (inactive).
For `Cc1ccc(OCC(=O)NCCCNC(=O)c2ccco2)cc1C`, the inhibition was -2.33% (inactive).
In the case of `CCOc1ccc(N2C(=O)CC(N(O)c3ccccc3)C2=O)cc1` (stereo not given), the inhibition is reported as 100% (active).
In the case of `Cc1ccc(S(=O)(=O)/N=C(/Nc2ccccn2)c2ccc(Cl)cc2)cc1`, the inhibition is reported as 31.5% (active).
In the case of `CC1=NN(C(N)=S)C(=O)C1N=Nc1cc(Cl)ccc1Cl` (stereo not given), the inhibition is reported as -1.92% (inactive).
For `CC(C)NC(=O)C(c1ccc(F)cc1)N(C(=O)CCC(=O)Nc1ccccn1)c1ccccc1F` (stereo not given), the inhibition was -8.5% (inactive).
With `CCCCN(C)CCCNC(=O)c1cc(-c2cccs2)nc2ccccc12` the inhibition was -4.77% (inactive).
With `COc1ccc(/C=C/C(=O)N2CCCC2)cc1OC` the inhibition was 3.99% (inactive).
In the case of `COc1ccc(Cc2n[nH]c(=S)n2NC(=O)Nc2ccc(C)cc2)cc1`, the inhibition is reported as 63.4% (active).
For `CCN(C(=O)CN1C(=O)/C(=C/c2ccc(F)cc2)SC1=S)C1CCS(=O)(=O)C1` (stereo not given), the inhibition was -8.73% (inactive).
With `CC1Cc2ccccc2N1C(=O)CSc1nc2ccccc2o1` (stereo not given) the inhibition was 94.1% (active).
With `O=C(CCN1CCCO1)N1CCCC(N2CCN(c3cccc(C(F)(F)F)c3)CC2)C1` (stereo not given) the inhibition was 3.43% (inactive).
In the case of `COc1cccc(/C=C/c2ccc3ccccc3n2)c1OC(C)=O`, the inhibition is reported as 42.7% (active).
For `CCOC(=O)C1CCN(C(=O)Cn2nc(C)c3c(C)n(-c4ccccc4)nc3c2=O)CC1`, the inhibition was -6.47% (inactive).
With `CC1C(=O)Nc2ccc(S(=O)(=O)N3CCN(c4ccccc4F)CC3)cc2NC1=O` (stereo not given) the inhibition was -0.75% (inactive).
With `O=C(COc1cc2oc(=O)c3c(c2cc1Cl)CCC3)NCCCN1CCOCC1` the inhibition was -7.49% (inactive).
In the case of `C/C(CC(=O)N1CCN(C=O)CC1)=N\NC(=O)c1ccc(Br)cc1`, the inhibition is reported as 36.4% (inactive).
In the case of `CC(=O)Nc1ccc(S(=O)(=O)N2CCC(C(=O)N[C@@H](Cc3ccccc3)C(=O)O)CC2)cc1`, the inhibition is reported as -6.49% (inactive).
With `CCCOc1ccc(/C=N/NC(=O)C2CC2)c(OCCC)c1` the inhibition was -6.76% (inactive).
For `Fc1ccc2nc(Nc3nc4c(s3)CCCC4)sc2c1`, the inhibition was 72.1% (active).
In the case of `CSCCC(Nc1nc2ccccc2s1)C(=O)O` (stereo not given), the inhibition is reported as -3.96% (inactive).
In the case of `O=C(c1ccc(Br)o1)N1CCN(CCOc2ccccc2)CC1`, the inhibition is reported as -4.41% (inactive).
For `O=C(/C=C/c1ccc(Cl)cc1Cl)NCc1ccco1`, the inhibition was 94.1% (active).
With `Cc1ccc(Oc2nc(-c3ccccn3)nc3ccccc23)cc1` the inhibition was 57.7% (active).
For `CCN1C(=S)N[C@@H](c2cccc(C(F)(F)F)c2)C(C(=O)OC)=C1C`, the inhibition was -10.1% (inactive).
With `CCOc1cc(C2/C(=C(/O)c3ccc(S(=O)(=O)N4CCCCC4)cc3)C(=O)C(=O)N2CCOC)ccc1O` (stereo not given) the inhibition was -10.6% (inactive).
In the case of `CSc1ccc(S(=O)(=O)N2CCC(C(=O)NCc3ccncc3)CC2)cc1`, the inhibition is reported as -6.82% (inactive).
In the case of `Cc1ccc(C)c(S(=O)(=O)Nc2cccc(-n3cnnn3)c2)c1`, the inhibition is reported as 23.9% (inactive).
For `COC1=C(N2CCOCC2)C(=O)c2ccccc2C1=O`, the inhibition was -6.31% (inactive).
In the case of `O=C(CSc1ncccn1)NC(=O)NCc1ccccc1`, the inhibition is reported as 34.2% (inactive).
For `Cc1nn(-c2ccccc2)c2c1c(C)c(CCC(=O)NCC1CCCO1)c(=O)n2C` (stereo not given), the inhibition was -2.28% (inactive).
With `CN(CCc1ccccn1)C1CCCN(S(=O)(=O)c2ccccc2Cl)C1` (stereo not given) the inhibition was -6.64% (inactive).
For `CC(C)c1ccc(NC(=O)[C@@H](NC(=O)N2CC(=O)Nc3ccccc32)C(C)C)cc1`, the inhibition was -1.19% (inactive).
In the case of `Cc1ccc2cc(CCNC(=O)c3c(-c4ccccc4Cl)noc3C)c(=O)[nH]c2c1`, the inhibition is reported as -3.3% (inactive).
For `Cc1ccc(C(=O)NCCNS(=O)(=O)c2ccccc2)cc1`, the inhibition was 1.8% (inactive).
In the case of `COc1ccc(NC(=O)CCS(=O)(=O)c2cc3c(cc2Cl)NC(=O)CO3)cc1OC`, the inhibition is reported as -4.27% (inactive).
With `O=C(CSc1ccsc1[N+](=O)[O-])N1CCCCC1` the inhibition was 6.79% (inactive).
For `O=C(Cn1c(=O)sc2ccccc21)Nc1nc2c(s1)CCCC2`, the inhibition was 22.4% (inactive).
With `COc1cc(NC(=O)C2=C(C)OCCS2)c(Cl)cc1C(=O)NCCN1CCN(C)CC1` the inhibition was -4.3% (inactive).
In the case of `O=C(c1noc2c1CCCC2)N1CCc2ccccc2C1`, the inhibition is reported as 67.4% (active).
For `COc1ccc(CCNC(=O)CCCCCNC(=O)N2CCn3c2nc2ccccc23)cc1OC`, the inhibition was 4.93% (inactive).
For `COc1ccc(S(=O)(=O)NCCCCOc2ccc(Cl)cc2)cc1`, the inhibition was -5.02% (inactive).
In the case of `CC(=O)[C@@]12O[C@@H]1C[C@H]1[C@@H]3CC[C@H]4C[C@@H](O)CC[C@]4(C)[C@H]3CC[C@@]12C`, the inhibition is reported as 33.3% (inactive).
For `O=C(Nn1cnnc1)c1cc(Cl)ccc1Cl`, the inhibition was 7.38% (inactive).
For `Nc1nnc2c(C(F)(F)F)nc3ccccc3n12`, the inhibition was -8.69% (inactive).
In the case of `NC(=O)CSc1nnc(NC(=O)c2ccc(Br)o2)s1`, the inhibition is reported as 15.2% (inactive).
For `COc1ccc2[nH]c(=O)c(-c3noc(-c4ccc(F)cc4)n3)cc2c1`, the inhibition was 69.3% (active).
With `Cn1sc(=O)c2cc(S(=O)(=O)NC3CC3)ccc21` the inhibition was -7.9% (inactive).
For `COc1ccc(C(=O)CSc2nnc(-c3ccco3)o2)cc1`, the inhibition was 10.9% (inactive).
In the case of `COc1ccc(OCc2cc(C(=O)N3CCCC3)no2)c2ccccc12`, the inhibition is reported as 147% (active).
With `O=C(CCCc1ccccc1)NCc1ccccc1` the inhibition was 39.1% (active).
In the case of `COc1ccc(NC(=O)CN2C(=O)COc3ccc(S(=O)(=O)N4CCOCC4)cc32)cc1`, the inhibition is reported as -3.8% (inactive).
In the case of `COc1cc(NC(=O)c2cccs2)ccc1NC(=O)c1ccccc1Cl`, the inhibition is reported as 39.7% (inactive).
For `Cc1cnc(C(=O)OCc2c(C)cc(C(C)(C)C)cc2C)cn1`, the inhibition was -2.67% (inactive).
For `CCOc1ccc(S(=O)(=O)N2CCC(C(=O)NCc3ccccn3)CC2)cc1Cl`, the inhibition was 3.21% (inactive).
With `CCn1cc(CN2CCC(C(=O)Nc3cccc(-c4cccc(Cl)c4)c3)CC2)cn1` the inhibition was -25.7% (inactive).
In the case of `CCOC(=O)c1nn(-c2cccc(C)c2)cc1C(=O)c1ccccc1`, the inhibition is reported as 152% (active).
With `C=CCn1c(=NC(=O)c2ccc(S(=O)(=O)N3CCCC3)cc2)sc2cc(NC(C)=O)ccc21` the inhibition was -8.21% (inactive).
For `COc1ccc(N2CCN(C3CCCCC3NS(=O)(=O)c3ccccc3)CC2)cc1` (stereo not given), the inhibition was -5.29% (inactive).
In the case of `O=C(O)c1ccccc1-c1ccccc1C(=O)Nc1ccccc1Br`, the inhibition is reported as 10.4% (inactive).
In the case of `COc1ccc(NC(=O)c2ccccc2[N+](=O)[O-])cc1OC`, the inhibition is reported as 9.2% (inactive).
For `CC1CCN(CCC(=O)Nc2ccccc2)CC1`, the inhibition was -4.96% (inactive).
For `COc1ccccc1-n1cnc2cc(C(=O)NCC3CCCO3)ccc21` (stereo not given), the inhibition was -4.06% (inactive).
With `O=C1CCC(C(=O)N2CCN(c3ccccc3Cl)CC2)CN1CC1CCCCC1` (stereo not given) the inhibition was -2.81% (inactive).
In the case of `COc1ccccc1C1CCN(C(=S)Nc2ccc(Br)cc2)CC1`, the inhibition is reported as 47.5% (active).
For `O=C(Oc1cccc(C(=S)N2CCOCC2)c1)c1cccc(Cl)c1`, the inhibition was -28.3% (inactive).
In the case of `Cc1ccccc1CSc1nnc(-c2ccccc2)c(=O)[nH]1`, the inhibition is reported as -6.33% (inactive).
For `N=C1C(c2nc3ccccc3[nH]2)=C(O)CN1NC(=O)c1c[nH]c2ccccc12`, the inhibition was -8.44% (inactive).
In the case of `Cn1c(CCCOc2ccc(Cl)cc2Cl)n[nH]c1=S`, the inhibition is reported as 57.3% (active).
For `COC(=O)c1cc(CNC(=O)CC(C)c2ccccc2)ccc1OC` (stereo not given), the inhibition was -4.17% (inactive).
For `COc1cccc(-c2nnc(N(C)C(=O)c3ccno3)s2)c1`, the inhibition was 30.2% (inactive).
For `CC1CC(C)CN(C(=O)CSc2ccsc2[N+](=O)[O-])C1` (stereo not given), the inhibition was 63.3% (active).
In the case of `COc1ccc(N2CCN(C(=S)Nc3ccc(S(N)(=O)=O)cc3)CC2)cc1`, the inhibition is reported as -17.7% (inactive).
For `Cc1cccc(NC(=O)C2CCCN(C(=O)NCc3ccccc3)C2)c1C` (stereo not given), the inhibition was 14.7% (inactive).
With `N#CC(C#N)=CN=c1ccn(Cc2ccc(Cl)cc2Cl)cc1` the inhibition was 1.18% (inactive).
In the case of `COC(=O)COc1ccc2c(=O)c(Oc3ccccc3Br)coc2c1`, the inhibition is reported as -7.5% (inactive).
With `COC(=O)c1cc2c(N)c(C(=O)c3ccc(Cl)cc3)sc2nc1C(OC)OC` the inhibition was -1.42% (inactive).
In the case of `CC(=O)Nc1ccc(NC(=O)C2CCCN2S(=O)(=O)c2cccc(C(F)(F)F)c2)cc1` (stereo not given), the inhibition is reported as -1.36% (inactive).
For `CCC(CC)c1nnc(NC(=O)C2CCN(C(=O)c3ccco3)CC2)s1`, the inhibition was 4.71% (inactive).
